PI4K2A block = inhibitors of human PI4K2A; purified PI4K2A, ADP-Glo luminescence, 1 h; stronger effect = lower value; 0.13% of 420,000 active; activity change, negative = inhibition, % at 76.9 µM; Q9BTU6; AID 1346378; in the data active = activity change below about -50%; inconclusive = mostly about -30% to -49%;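 note: -100% = wells without enzyme as full effect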
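ADP-Glo luminescence measured ADP generated by PI4K2A enzyme (4 ug/mL before mixing) with 1.2 mM PI substrate (pre-mix) and 300 microM ATP (pre-mix). Tris pH7.5 buffer with MgCl2, Triton X-100; 1 h reaction at ambient temperature.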
PGK inhibitor = blocks T. brucei phosphoglycerate kinase; P07378; PGK/GAPDH coupled, Kinase-Glo luminescence, 60 min; Potency, µM (titrated, usually from 57.5 µM), without a hit: at the top dose activity change, negative = inhibition, hits mostly inhibitors; 0.043% of 380,000 active; AID 602233; note: potency is the fitted concentration of half-maximal effect; nearly all actives have a fitted effect of over 60% in size
Target sequence (P07378 whole entry, looked up): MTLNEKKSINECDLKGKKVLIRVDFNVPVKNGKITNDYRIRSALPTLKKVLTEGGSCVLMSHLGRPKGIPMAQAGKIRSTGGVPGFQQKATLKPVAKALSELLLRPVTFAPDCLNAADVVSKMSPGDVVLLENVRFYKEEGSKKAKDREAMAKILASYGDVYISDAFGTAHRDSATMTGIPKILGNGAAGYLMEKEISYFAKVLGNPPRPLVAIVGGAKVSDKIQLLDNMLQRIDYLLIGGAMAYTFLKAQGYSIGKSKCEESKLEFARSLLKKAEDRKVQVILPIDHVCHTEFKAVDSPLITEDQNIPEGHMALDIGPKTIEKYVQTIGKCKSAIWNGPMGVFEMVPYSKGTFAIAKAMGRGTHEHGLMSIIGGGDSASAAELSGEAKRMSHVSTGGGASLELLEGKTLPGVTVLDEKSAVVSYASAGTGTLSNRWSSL
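Luminescent ATP detection (Kinase-Glo Plus) follows a 60-minute room-temperature incubation, with wells lacking PGK as controls. Buffer: 100 mM TEA (pH 7.6), 5 mM MgCl2, 0.01% Tween-20. Coupling enzyme GAPDH (100 nM final) supplies unstable 1,3-BPG in-well.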
Tb PFK block = blocks T. brucei phosphofructokinase. Potency, µM (highest dose often 57.5 µM), without a hit: at the top dose activity, negative = inhibition, actives largely listed as inhibitors. 0.17% of 330,000 active. T. brucei PFK, ADP-Glo luminescence;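 note: potency is the fitted concentration of half-maximal effect; 0% = uninhibited 1x PFK enzyme wells and -100% = no-enzyme wells; nearly all actives have a fitted effect of over 60% in size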
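Compounds were pin-transferred as a titration series up to 57 uM into substrate buffer (0.5 mM F6P, 0.1 mM ATP, pH 8.0), then 1.25 nM PFK was added and reactions ran 45 min before ADP-Glo detection.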
Pin1 inh = blocks the human prolyl isomerase Pin1. Q13526. Pin1 FP peptide displacement, HiFluor488, 10 min. Potency, µM (highest dose often 115 µM), for inactives: at the highest dose activity, negative = inhibition, hits mostly inhibitors. 0.009% of 390,000 active. AID 504891; active = well fitted inhibition curve with a large enough effect in the polarisation, with a control signal flat, not every such curve was filed as active; inconclusive = small, poorly fitted or top-dose-only effect, or effect the other way, or a change in a side signal; inactive = no such curve, though single readings can be large or run the other way; the % refers to the polarisation; note: potency is the fitted concentration of half-maximal effect
Target sequence (Q13526 whole entry, looked up): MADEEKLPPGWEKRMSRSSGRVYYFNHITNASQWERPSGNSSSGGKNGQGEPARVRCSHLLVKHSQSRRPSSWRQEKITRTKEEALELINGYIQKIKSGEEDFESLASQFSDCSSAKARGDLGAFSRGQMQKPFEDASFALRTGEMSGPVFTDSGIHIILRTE
PI5P4K alpha inh = inhibitors of human PI5P4K alpha; P48426; PI5P4Kalpha enzyme, ADP-Glo luminescence, 60 min; stronger effect = lower value; max response, %; 1.2% of 330,000 active; active = max response of -50% or lower; inconclusive = between -30% and -50%; inactive = -30% or higher; note: value at the top dose of about 77 µM
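Reactions run in 0.038 M HEPES pH 7.4, 0.28 mM EGTA, 0.1% CHAPS and 5% DMSO, with PI5P4Kalpha, substrate, compound and 5 microM ATP final, one hour at room temperature. Readout is ADP-Glo luminescence.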
ADP-Glo interf = interferes with ADP-Glo detection without enzyme present | 1,100 tested, under 10 active | shares compounds with PI5P4K alpha inh | AID 743285 | ADP-Glo detection counter-screen, luciferase luminescence, no enzyme | Potency, µM (top dose mostly 76.9 µM), inactives show top-dose activity change, negative = inhibition, actives largely listed as inhibitors
The depositor's hits bear a star; i = inactive; ? = inconclusive; / = no result given. The full list was thinned out, with hits kept by preference. Unless noted, calls come from the whole dose curve; as a rule, active = well fitted curve in the direction sought with a large enough effect; inconclusive = small, poorly fitted or top-dose-only effect, or another doubt; inactive = no such curve, though single readings can be large; an effect the other way counts as inactive or inconclusive. Unless noted, % is set by controls: 0 for no effect and ±100 for the full control effect.

SMILES | PI4K2A block | PGK inhibitor | Tb PFK block | Pin1 inh | PI5P4K alpha inh | ADP-Glo interf
CCOC(=O)c1ccc(N2CSC3=C(C#N)C(c4ccc(OC)cc4OC)CC(=O)N3C2)cc1 (stereo unspecified) | -17.9 | 0.4% | -18.5% | 9.2% | -26.1 | /
CCc1cc(C(c2ccc(OC)c(OC)c2)N2CCOCC2)c(NC(=O)c2ccccc2)s1 (stereo unspecified) | -19.5 | 20.0% | 5.2% | -1.3% | -56.9* | -4.0%
Cc1ccc(-c2csc(NC(=O)Cc3ccc(F)cc3)n2)o1 | 1.5 | -3.8% | -29.8% | 8.9% | -56.4* | 3.8%
O=C(COc1ccccc1)Nc1cccc(-c2ccc(N3CCOCC3)nn2)c1 | -2.4 | -3.3% | -6.1% | -8.3% | -13.0 | -14.3%
COC(=O)Nc1ccc(S(=O)(=O)N2CCC(C(=O)N3CCC(C)CC3)CC2)cc1 | 3.2 | 0.8% | 10.4% | -15.6% | -80.0* | 0.1%
CC(=O)c1ccc(NC(=O)C(C)N(C)CC(=O)Nc2ccc(N3CCOCC3)cc2)cc1 (stereo unspecified) | 1.6 | -8.6% | 1.8% | 4.2% | -9.7 | /
CS(=O)(=O)Nc1ccc(C2=NN(C(=O)c3ccco3)C(c3cccc(F)c3)C2)cc1 (stereo unspecified) | 1.5 | -10.7% | 5.8% | 2.1% | -65.1* | 0.0%
CC1CCCCN1C(=O)Cn1cnc2cc([N+](=O)[O-])ccc2c1=O (stereo unspecified) | 2.9 | 8.4% | 0.6% | -9.3% | -68.8* | -3.1%
O=C(Cn1c(=O)n(-c2ccccc2)c(=O)c2c3c(sc21)CCCC3)Nc1ccccc1 | -4.1 | 7.2% | / | 2.7% | / | /
Cc1oc2c(c1C(=O)O)C(=O)c1ccccc1C2=O | -14.2 | 5.2% | 29.8% | -0.8% | 5.8 | /
O=[N+]([O-])c1ccccc1-c1ccc(/C=N/n2cnnc2)o1 | 17.6 | -6.2% | -3.1% | 0.7% | / | /
Nc1c(C=C2C=CC(=O)C=C2)c(=O)nc2sc(CC(=O)N3CCCC3)nn12 | 8.2 | -6.5% | 0.0% | -2.6% | -13.2 | /
COC/C=C/C1=CC2=CC(=O)C(C)(OC(=O)c3cnc4ccccc4n3)C(=O)C2=CN1CC(C)C (stereo unspecified) | -24.3 | -2.3% | / | ? | -3.8 | /
COc1cccc(C2CC(=O)N3CN(c4cccc(Cl)c4C)CSC3=C2C#N)c1OC (stereo unspecified) | -4.2 | -7.6% | -7.3% | 4.1% | -92.6* | -13.5%
CCOC(=O)c1c(NS(=O)(=O)c2ccc(Br)cc2)sc2c1CCC2 | -16.2 | -1.7% | / | ? | -55.4* | -1.3%
Nc1nc(Nc2ccccc2F)sc1C(=O)c1ccccc1 | -0.6 | 5.7% | -0.4% | -2.6% | -90.8* | 0.6%
Cc1cc(C)cc(OCC(=O)Nc2c(C)ccc3nsnc23)c1 | 0.4 | i | / | 2.1% | / | /
Cc1ccc(NC(=O)c2cc(NC(=O)c3ccco3)ccc2N2CCOCC2)cc1 | -9.3 | 3.7% | 13.4% | -0.4% | -4.8 | /
Cc1onc(-c2c(F)cccc2Cl)c1C(=O)OCC(=O)NCc1ccco1 | -6.4 | -6.4% | -3.2% | ? | -50.9* | -5.0%
O=C(Nc1cc(C(=O)Nc2ccccc2C(=O)O)cc(C(=O)Nc2ccccc2C(=O)O)c1)c1ccccc1 | -15.7 | ? | -5.6% | ? | -81.5* | /
C=CC[C@H](CC(=O)N(CCO)Cc1ccccc1)C(=O)N[C@H](COC(=O)[C@H](CC=C)CC(=O)OC(C)(C)C)Cc1ccccc1 | -1.1 | i | 9.0% | ? | 13.2 | /
CC(=O)Nc1ccc(CNc2nc(NC(C)C)nc3cc(-c4ccccc4)sc23)cc1 | -5.2 | / | / | / | / | -1.6%
CCOC(=O)C1=NOC(C(C)=O)(C(=O)NC2CCCC2)C1 (stereo unspecified) | -0.5 | / | / | / | / | /
CCCCC(=O)c1ccc(O)cc1 | -1.2 | 2.8% | 0.2% | 7.3% | / | /
CCOC(=O)C(C(=O)Nc1ccccn1)C1CCCCC1 (stereo unspecified) | -6.5 | -8.4% | 4.6% | 4.6% | -2.8 | /
SMILES | PI4K2A block | PGK inhibitor | Tb PFK block | Pin1 inh | PI5P4K alpha inh | ADP-Glo interf
CC(NC(=O)c1sc2cc([N+](=O)[O-])ccc2c1Cl)C(C)(C)C (stereo unspecified) | 0.8 | i | ? | -17.0% | -51.7* | -3.0%
O=S1(=O)CC(N2CCSCC2)CN1Cc1cn(Cc2ccc(F)cc2)nn1 (stereo unspecified) | -3.5 | / | / | / | -28.0 | 1.8%
C=CCn1c(SCC(=O)c2ccc(O)c(O)c2)nnc1-c1cccnc1 | 0.6 | ? | -29.8% | ? | -50.9* | /
CNC(=O)COC(=O)c1ccccc1C(=O)c1ccc(Cl)c([N+](=O)[O-])c1 | -0.7 | 4.3% | -4.2% | 0.8% | 5.0 | /
O=C(CSc1nc2ccc(Cl)cc2[nH]1)N1CCN(C(=O)c2ccco2)CC1 | -8.1 | -0.1% | -8.3% | 39.4% | -64.5* | -5.5%
CCOC(=O)Nc1ccc(NCc2ccc(F)cc2)nc1N | ? | -1.6% | -4.1% | ? | -50.2* | -4.9%
Cc1coc2cc3oc(=O)c(CCC(=O)NCCCN4CCCC4=O)c(C)c3cc12 | 4.5 | -0.6% | -1.2% | 3.8% | -8.7 | /
Cc1cccc2c(C(=O)N3CCN(C(=O)c4ccco4)CC3)cc(-c3cccc(Br)c3)nc12 | -15.5 | 0.2% | -6.2% | 13.0% | -52.7* | 6.7%
Cc1ccc(S(=O)(=O)N2CCN(C(=O)c3cccc(-n4cccc4)c3)CC2)cc1 | -4.7 | -15.3% | -28.9% | 20.7% | -51.7* | -9.6%
COc1ccc(Br)cc1CNC(=O)CCc1cn(Cc2ccc(C)cc2)c2ccccc12 | 3.3 | -1.7% | / | 7.2% | / | /
Oc1c(C(c2ccccc2)N2CCOCC2)ccc2ccccc12 (stereo unspecified) | 2.1 | -3.0% | / | 0.8% | -71.3* | -5.8%
Cc1c(C(=O)OCc2ccccc2)[nH]c2c1C(=O)CC(c1ccc(C(C)(C)C)cc1)C2 (stereo unspecified) | 1.2 | -1.2% | / | 3.8% | / | /
NC(=S)N/N=C/c1cn(-c2ccccc2)nc1-c1cccnc1 | 1.1 | -12.1% | -1.0% | 5.8% | -53.7* | /
O=C(O)c1ccc(Nc2nc3ccccc3nc2NS(=O)(=O)c2cccs2)cc1 | -6.5 | -8.9% | 18.8% | -19.6% | ? | -8.0%
COc1ccc(C(=O)C=Cc2ccc(OCc3ccccc3)c(OC)c2)cc1OC | 2.4 | -7.9% | / | / | 3.6 | /
Cc1ccc(Nc2nc(NCc3ccco3)c3ccccc3n2)cc1 | 1.3 | 1.1% | 0.2% | 5.8% | / | -2.2%
O=C(O)CSc1nnc(C2CC2)n1-c1ccccc1 | -2.5 | -5.6% | -11.6% | -0.4% | / | /
CCc1cc(S(=O)(=O)O)c2cc(C(C)C)cccc1-2 | 0.0 | / | / | / | / | /
CCOC(=O)Cn1c2ccc(C)cc2c2nc(C)sc21 | -24.8 | 7.8% | 5.7% | -5.7% | -1.8 | /
CCCCCCCCn1cc(C(C)=O)c(=O)[nH]c1=O | 2.9 | 3.6% | 5.3% | -0.6% | -0.4 | /
Cc1ccc2c(CC(=O)OCC(=O)N(CC(C)C)c3c(N)n(Cc4ccccc4)c(=O)[nH]c3=O)coc2c1 | -13.9 | -0.2% | -20.3% | 18.2% | -58.9* | -0.9%
CC(=O)c1ccc(-n2c(CCC(=O)O)ccc2-c2cccs2)cc1 | 0.9 | 2.5% | ? | 28.6% | / | /
COc1ccc(N(C(C)C(=O)NN=C2CCCC2)S(C)(=O)=O)cc1 (stereo unspecified) | -2.4 | / | 2.4% | -3.2% | 0.7 | /

From PubChem BioAssay
